The list is not random: actives were taken first. Their share in the collection is about 0.31%.
TRPML1 blocker – inhibitors of human TRPML1 channel; TRPML1-inducible cells, Ca2+ dye fluorescence, FDSS; active compounds read low; inhibition of EC80 agonist-evoked calcium signal; activity change, negative = inhibition, % (concentration not given with the values); hit rate 0.02% among 390,000; AID 624415; in the data active = activity change below about -50%; inconclusive = between about -30% and that limit;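 note: stimulus is agonist 54-4 at its EC80 concentration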
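Calcium fluorescence in TRPML1-DL cells induced overnight with Tet: a 110 s read after compound pin addition, then a 110 s antagonist read after challenge with 54-4 at 4 uM final (EC80).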
TRPML1 ag – human mucolipin-1 channel agonism; activation, % (test concentration not listed); TRPML1-expressing cells, Ca2+ dye fluorescence, FDSS; hit rate 0.12% among 410,000; in the data active = activation above about 50%; inconclusive = mostly about 30% to 49%
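Calcium fluorescence on an FDSS kinetic reader gave the read-out. Tet-induced TRPML1-DL cells were plated overnight, dye-loaded (Ca8 with quencher, 45-90 min, room temperature, dark), then read 110 s after compound addition, and again 110 s after 4uM final 54-4 (EC80).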
TRPV1 agonist – activates the human vanilloid receptor TRPV1 | Q8NER1 | TRPV1-expressing cells, Fluo-8 calcium influx, agonist mode | activation, % at 8.33 µM | hit rate 0.19% among 320,000 | AID 540275; in the data active = activation above about 80%; inconclusive = between about 30% and that limit
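Cells expressing TRPV1 were dye-loaded with Fluo-8 and read kinetically: 10 s baseline, 3 min after compound (agonist portion), then 2 min after EC20 capsaicin (allosteric enhancer portion). Calcium-bound dye fluorescence at 480/520 nm.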
TRPV1 PAM – human TRPV1 potentiation | TRPV1-expressing cells, Fluo-8 calcium influx, capsaicin EC20 potentiation | potentiation, % at 8.33 µM | hit rate 0.02% among 320,000; in the data active = potentiation above about 80%; inconclusive = between about 30% and that limit
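Cells expressing TRPV1 were dye-loaded with Fluo-8 and read kinetically: 10 s baseline, 3 min after compound (agonist portion), then 2 min after EC20 capsaicin (allosteric enhancer portion). Calcium-bound dye fluorescence at 480/520 nm.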
Hits are given with their value.

For C(=C\c1ccnc2ccccc12)/c1ccc2ccccc2n1 the results were TRPML1 ag inactive.
`O=c1cc2oc3cc(O)c(O)cc3c(-c3ccccc3O)c-2cc1O` gave TRPML1 blocker inactive, TRPML1 ag inactive, TRPV1 agonist inactive and TRPV1 PAM inactive.
For Cc1ccc(C)c(NC(=O)N2CCN(C(=O)c3nsc4ccccc34)CC2)c1 the results were TRPML1 blocker inactive and TRPML1 ag inactive.
Cc1cc2c(NC(=O)Nc3ccc(C(F)(F)F)cc3)cccc2nn1 was read as TRPML1 blocker inactive, TRPML1 ag inactive, TRPV1 agonist 81.9 and TRPV1 PAM inactive.
For O=S(=O)(c1ccc2nc(Nc3ccc(Br)cc3F)ccc2c1)N1CCCCC1 the results were TRPML1 blocker inactive and TRPML1 ag inactive.
`CC(C)c1ccc(NC2CCCN(C(=O)c3cccc4nccnc34)C2)cc1` (configuration not stated) gave TRPML1 blocker inactive, TRPML1 ag inactive, TRPV1 agonist 84.6 and TRPV1 PAM inactive.
For COC(=O)c1cccc(NC(=O)c2ccc3c(c2)C(=O)N(C(C)(C)C)C3=O)c1 the results were TRPML1 blocker inactive, TRPML1 ag inactive, TRPV1 agonist 107 and TRPV1 PAM inactive.
For CCCCN(C)C1=CC2=CC(=C(C#N)C#N)CCC2CC1 (configuration not stated) the results were TRPML1 blocker -64.3, TRPML1 ag 125.3, TRPV1 agonist 101.5 and TRPV1 PAM inactive.
Screening Cc1nn(-c2ccccc2)c(C)c1/C=N/n1c(-c2ccccc2Br)n[nH]c1=S returned TRPML1 blocker -69, TRPML1 ag inactive, TRPV1 agonist inactive and TRPV1 PAM inactive.
CC(C)(C)C(=O)NC(=S)NNC(=O)c1ccc(Cl)cc1Cl was read as TRPML1 blocker inactive, TRPML1 ag 66, TRPV1 agonist inconclusive and TRPV1 PAM inactive.
For COc1ccc(OC)c(-c2oc3ccccc3c(=O)c2O)c1 the results were TRPML1 blocker inactive, TRPML1 ag inactive, TRPV1 agonist inactive and TRPV1 PAM inactive.
Clc1ccc[n+](CCCCC[n+]2cccc(Cl)c2)c1 was read as TRPML1 ag inactive.
NC(=O)C1CCN(C(=O)c2ccc3nc(-c4ccccc4)c(-c4ccccc4)nc3c2)CC1 was read as TRPML1 blocker inactive, TRPML1 ag inactive, TRPV1 agonist 81 and TRPV1 PAM inactive.
For Cc1sc2ncnc(OCC(=O)N3CC(=O)Nc4ccccc43)c2c1C the results were TRPML1 blocker inactive, TRPML1 ag inactive, TRPV1 agonist inactive and TRPV1 PAM 95.9.
`Cc1ccc(CN2[C@H](C)[C@H](c3ccccc3)OCCS2(=O)=O)cc1` gave TRPML1 ag inactive.
Screening Cc1ccc(N2CCN(C(=O)N3CCOCC3)CC2)cc1C returned TRPML1 blocker inactive, TRPML1 ag inactive, TRPV1 agonist inactive and TRPV1 PAM inactive.
Screening Cc1ccc(/C=C2\SC(N3CCCC3)=NC2=O)cc1 returned TRPV1 agonist inconclusive and TRPV1 PAM inactive.
Screening Cc1cccc(-n2nc(C)c(C(=O)N3CCN(c4ccccc4)CC3)c2-n2cccc2)c1 returned TRPML1 blocker inactive and TRPML1 ag 71.
Screening CCN(CC)c1ccc(/C=N/n2c(-c3ccccc3Br)n[nH]c2=S)cc1 returned TRPML1 blocker inactive, TRPML1 ag inactive, TRPV1 agonist inactive and TRPV1 PAM inactive.
`COC(=O)[C@@H](NC(=O)N1CCN(C(=O)C2COc3ccccc3O2)CC1)C(C)C` (some centres not stated) gave TRPML1 blocker -60, TRPML1 ag inactive, TRPV1 agonist inactive and TRPV1 PAM inactive.
O=C(/C=C/c1cc(Br)ccc1F)Nc1cccnc1 was read as TRPML1 blocker inactive, TRPML1 ag inactive, TRPV1 agonist 80 and TRPV1 PAM inactive.
For CC(C)n1ncc2c(C(=O)Nc3ccc(S(N)(=O)=O)cc3)cc(C3CC3)nc21 the results were TRPML1 blocker inactive, TRPML1 ag inactive, TRPV1 agonist 81 and TRPV1 PAM inactive.
Screening CC(C)c1ccc(N=Cc2c(O)c3ccccc3oc2=O)cc1 returned TRPV1 agonist 82.6 and TRPV1 PAM inactive.
CC(C)(C)C(=O)NC(=S)NNC(=O)c1ccc(-c2ccccc2)cc1 was read as TRPML1 blocker inactive, TRPML1 ag 80, TRPV1 agonist inconclusive and TRPV1 PAM inactive.

Screening results deposited in PubChem BioAssay by National Center for Advancing Translational Sciences (NCATS).
